# Screening data (PubChem)
# PI4K2A block: qHTS for small molecular inhibitors of PI4K2A; Phosphatidylinositol 4-kinase type 2-alpha (Homo sapiens), Q9BTU6; purified PI4K2A, ADP-Glo luminescence, 1 h; active compounds read low; activity change, negative = inhibition, % at 76.9 µM; 420,000 compounds, 0.13% hits; AID 1346378, 2018; in the data active means activity change below about -50%; inconclusive means mostly about -30% to -49%;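 further: -100% = wells without enzyme as full effect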
# Target sequence (Q9BTU6 whole entry, looked up): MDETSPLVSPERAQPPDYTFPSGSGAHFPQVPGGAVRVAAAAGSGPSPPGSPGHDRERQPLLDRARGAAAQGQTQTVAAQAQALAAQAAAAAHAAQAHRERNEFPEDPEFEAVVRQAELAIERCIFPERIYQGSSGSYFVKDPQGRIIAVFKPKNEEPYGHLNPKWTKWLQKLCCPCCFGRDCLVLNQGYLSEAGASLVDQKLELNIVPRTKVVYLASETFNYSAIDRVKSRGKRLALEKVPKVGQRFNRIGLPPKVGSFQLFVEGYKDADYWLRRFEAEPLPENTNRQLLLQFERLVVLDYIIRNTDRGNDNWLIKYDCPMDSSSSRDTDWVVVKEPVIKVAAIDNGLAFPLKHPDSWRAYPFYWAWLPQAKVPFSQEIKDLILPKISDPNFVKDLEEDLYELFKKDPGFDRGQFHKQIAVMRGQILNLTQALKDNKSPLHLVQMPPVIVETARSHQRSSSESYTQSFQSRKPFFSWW
#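 In this quantitative HTS, ADP production by PI4K2A was quantified luminescently after 1 h at ambient temperature; 100 microM adenosine served as plate-quality control.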
# GoLoco inh red: qHTS Assay for Inhibitors of RGS12 GoLoco Motif Activity (Red Fluorophore); 230,000 compounds, 0.44% hits; Potency, µM (titrated, usually from 61.6 µM), for the others: at the highest dose activity, negative = inhibition, usual class: inhibitors; Guanine nucleotide-binding protein G(i) subunit alpha-1 (Homo sapiens), P63096; Gai1:RGS12 GoLoco peptide FP, rhodamine, 10 min; active means well fitted inhibition curve with a large enough effect, not every such curve was filed as active; inactive means no such curve, though single readings can be large or run the other way; further: potency means the concentration at half of the fitted maximal effect; nearly all actives have a fitted effect of over 30% in size
# PI5P4K alpha inh: qHTS for Inhibitors of phosphatidylinositol 5-phosphate 4-kinase (PI5P4K); Phosphatidylinositol 5-phosphate 4-kinase type-2 alpha (Homo sapiens), P48426; PI5P4Kalpha enzyme, ADP-Glo luminescence, 60 min; active compounds read low; max response, %; 330,000 compounds, 1.2% hits; AID 652105, 2013; active means max response of -50% or lower; inconclusive means between -30% and -50%; inactive means -30% or higher; further: value at the top dose of about 77 µM
#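 Luminescence from ADP-Glo served as readout of PI5P4Kalpha activity in a qHTS format. Reaction: enzyme, substrate, compound, ATP at 5 microM final, 60 min at RT.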
# Pin1 inh: qHTS Assay to Find Inhibitors of Pin1; Potency, µM (top dose mostly 115 µM), inactives show at the highest dose activity, negative = inhibition, hits mostly inhibitors; Pin1 FP peptide displacement, HiFluor488, 10 min; 390,000 compounds, 0.009% hits; active means well fitted inhibition curve with a large enough effect in the polarisation, with a control signal flat, not every such curve was filed as active; inconclusive means small, poorly fitted or top-dose-only effect, or effect the other way, or a change in a side signal; inactive means no such curve, though single readings can be large or run the other way; the % refers to the polarisation; further: potency means the concentration at half of the fitted maximal effect
# Target sequence (Q13526 whole entry, looked up): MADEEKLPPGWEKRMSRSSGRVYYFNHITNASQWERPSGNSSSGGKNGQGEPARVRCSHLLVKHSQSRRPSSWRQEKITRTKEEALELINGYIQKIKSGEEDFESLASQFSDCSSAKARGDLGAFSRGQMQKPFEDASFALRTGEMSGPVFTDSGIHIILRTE
# Tb PGK inh: qHTS Assay to Find Inhibitors of Phosphoglycerate Kinase; PGK/GAPDH coupled, Kinase-Glo luminescence, 60 min; Phosphoglycerate kinase, glycosomal (Trypanosoma brucei brucei), P07378; 380,000 compounds, 0.043% hits; Potency, µM (doses to about 57.5 µM), inactives show at the highest dose activity change, negative = inhibition, actives largely listed as inhibitors; AID 602233, 2012; further: potency means the concentration at half of the fitted maximal effect; nearly all actives have a fitted effect of over 60% in size
#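 Recombinant glycosomal PGK reaction used 1,3-bisphosphoglycerate generated in-well by GAPDH (100nM final) in 100mM TEA pH 7.6, 5mM MgCl2, 0.01% Tween-20. After 60 minutes at room temperature, ATP was read by Kinase-Glo Plus luminescence end-point.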
# GCN5L2 inh: qHTS Assay for Inhibitors of GCN5L2; Potency, µM (titrated, usually from 58.9 µM), inactives show at the top dose activity change, negative = inhibition, actives largely listed as inhibitors; Histone acetyltransferase KAT2A (Homo sapiens), Q92830; 390,000 compounds, 0.21% hits; GCN5L2 HAT assay, ThioGlo1 CoA-SH fluorescence; further: potency means the concentration at half of the fitted maximal effect
#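 Enzyme at 20nM final was mixed with library compounds for 15 min at room temperature. Peptide H3(1-25) at 75uM, acetyl-CoA at 70uM and ThioGlo1 at 50uM were then added. Plates were read immediately and after 20 min (Ex340nm/Em540nm).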
# ADP-Glo interf: qHTS for Inhibitors of PI5P4K: ADP-Glo counter assay; Potency, µM (titrated, usually from 76.9 µM), inactives show top-dose activity change, negative = inhibition, most hits filed as inhibitors; 1,100 tested, under 10 active; shares compounds with PI5P4K alpha inh; AID 743285, 2014; ADP-Glo detection counter-screen, luciferase luminescence, no enzyme
# Starred values were filed as active, the others as inactive; i = inactive; ? = inconclusive; / = no result given; [ ] = dose if it differs, or a comment. In the library only some 1.2% were active in any assay of this set; here they are far more common. Unless noted, the call rests on the fitted dose curve; in most records, active means well fitted curve in the direction sought with a large enough effect; inconclusive means small, poorly fitted or top-dose-only effect, or another doubt; inactive means no such curve, though single readings can be large; an effect the other way counts as inactive or inconclusive. Unless noted, on the % scale 0 is the no-effect control and ±100 the full control effect.
SMILES,PI4K2A block,GoLoco inh red,PI5P4K alpha inh,Pin1 inh,Tb PGK inh,GCN5L2 inh,ADP-Glo interf
COc1cccc(C(=O)OCC(=O)Nc2sc3c(c2C(N)=O)CCC3)c1O,-16.9,/,-51.5*,?,-16.4%,-28.2%,3.5%
CCCn1c(O)c(C=Nc2ccccc2)sc1=S,-1.4,-0.7%,14.9,-0.8%,-6.4%,?,/
Cc1ccc(OCC(=O)Nc2ccc(NC(=O)c3ccccc3)cc2)cc1C,2.0,/,-9.7,4.2%,i,-2.0%,/
CN(CC(=O)Nc1ccc(F)cc1)C(=O)c1cc(-c2ccco2)nc2ccccc12,-17.7,/,-66.4*,?,-18.6%,-28.1%,3.7%
COc1ccc(CNC(=O)/C=C/c2ccc(OCCCF)cc2)cc1,-0.4,1.9%,-2.4,7.1%,6.8%,0.2%,/
CCN(CC(=O)NC(C)(C)C)Cc1cc(=O)n2c(-c3ccccc3)csc2n1,-7.8,/,-73.8*,-2.1%,-0.4%,-6.2%,3.1%
N#Cc1cccc(Cn2nnc(-c3ccccc3)n2)c1,1.2,5.3%,4.3,-0.1%,-4.1%,-11.0%,/
O=C(Nc1cccc(S(=O)(=O)NC2=NCCCCC2)c1)c1cc(-c2ccco2)nc2ccccc12,?,19.3%,-73.0*,?,-14.6%,?,-9.5%
O=C(COC(=O)c1cnccn1)NCCc1ccc(Cl)cc1Cl,-0.9,0.9%,-1.4,-1.0%,-0.6%,0.5%,/
CCOC(=O)c1sc(N)nc1C(C)C,1.2,3.7%,-12.5,-4.7%,-6.2%,?,/
C1CCN(CC2CCCCN2)CC1 (stereo unspecified),1.4,/,0.1,-1.5%,-11.3%,/,/
COc1cc2ncnc(Nc3cccc(Br)c3)c2cc1OC,/,3.4%,/,/,/,?,/
CCOC(=O)c1cc(NC(=O)c2ccccc2)c(=O)n2c1oc1ccc(Cl)cc12,-4.4,/,/,8.8%,-4.5%,13.7%,/
CCOc1ccccc1N1CSC2=C(C#N)C(c3c(OC)ccc4ccccc34)CC(=O)N2C1 (stereo unspecified),-15.5,-12.2%,-84.8*,17.1%,3.8%,28.2µM*,-5.2%
Cc1ccc(-c2csc3ncnc(NCCC(=O)O)c23)cc1C,-0.8,/,/,6.1%,i,-0.4%,-2.3%
CC(=O)Oc1ccc(C(=O)Nc2cccc(C(=O)Nc3ccccc3C(=O)O)c2)cc1,-4.6,/,-51.0*,9.3%,-10.6%,-13.8%,3.0%
COc1ccc(N2CSC3=C(C#N)C(c4ccc(OC)c(OC)c4)CC(=O)N3C2)c(OC)c1 (stereo unspecified),-3.6,-31.9%,-53.3*,35.8%,-5.0%,-24.8%,-17.9%
COc1ccc(S(=O)(=O)N2CCCC(C(=O)Nc3cccnc3)C2)cc1Cl (stereo unspecified),4.5,9.7%,-50.2*,-1.8%,-6.2%,-1.0%,-5.7%
CC(=O)Oc1ccc2c(=O)c(-c3ccccc3)coc2c1,-9.8,9.7%,-12.2,2.0%,-11.3%,-7.1%,/
COc1ccc(CC(=O)NCc2nc(-c3ccccc3)no2)cc1,-2.7,8.9%,1.7,-4.3%,i,5.5%,/
O=C(NC1CCCC1)C(c1ccncc1)N(C(=O)c1csnn1)c1ccccc1F (stereo unspecified),-0.6,/,-51.6*,-15.0%,-2.1%,-3.0%,9.7%
O=C(CSc1n[nH]c(-c2cccnc2)n1)OC1CCCCC1,1.5,1.8%,-66.0*,-1.9%,8.6%,2.5%,-8.1%
O=C(Nc1ccc(-c2nc3ncccc3o2)cc1)c1ccco1,-7.8,16.9%,-53.0*,?,-3.7%,-11.1%,4.9%
COc1ccc(/C=C/C(=O)OCC(=O)NCCC2=CCCCC2)cc1,4.1,0.3%,-5.1,0.0%,-6.7%,-13.3%,/
Cc1ccc(C)c(NS(=O)(=O)c2ccc(OCC(=O)NCC3CCCO3)cc2)c1 (stereo unspecified),-1.7,1.4%,-1.5,-1.4%,3.9%,-0.4%,/
SMILES,PI4K2A block,GoLoco inh red,PI5P4K alpha inh,Pin1 inh,Tb PGK inh,GCN5L2 inh,ADP-Glo interf
COc1cccc(CNc2nc3cc(-c4cccc(Cl)c4)sc3c(=O)n2C)c1,2.8,/,23.3,/,/,/,/
Nc1nc(Nc2ccccc2)nc(NCc2ccco2)c1[N+](=O)[O-],-0.8,-11.5%,?,?,4.6%,-5.9%,/
Cc1cc(C)c2c(N)c(C(=O)Nc3ccccc3Cl)sc2n1,-2.9,/,14.8,-4.2%,-5.6%,/,/
O=C(Cc1ccc(S(=O)(=O)N2CCOCC2)s1)Nc1nc2c(s1)CCCC2,-22.5,80.8%,-65.9*,?,-27.3%,-3.4%,-3.2%
CC(=O)NC12CC3CC(C1)CC(C(=O)OCC(=O)Nc1ncc(Cl)c(C)c1Cl)(C3)C2,-3.5,31.1%,-52.0*,?,-0.6%,-15.8%,4.9%
N#Cc1c(-c2ccc(Cl)cc2Cl)nc2n(c1=O)CCS2,-4.5,30.6%,-54.2*,26.4%,-9.9%,-13.5%,1.8%
CC(C)(C)n1nc(C2CC2)cc1NC(=O)Nc1ccc(Cl)cc1,-3.2,2.9%[14.2 µM],2.0,-0.7%,-0.5%,-1.8%,/
Cc1oc(-c2ccc(Cl)cc2)cc1C(=O)N1CCC1(C)C(=O)O (stereo unspecified),-5.3,/,-51.9*,/,/,/,-4.2%
COC(=O)Cc1c(C)nc2nc(-c3ccc(C)cc3)[nH]n2c1=O,-4.3,10.2%,-72.4*,2.7%,-6.1%,1.8%,-2.6%
Cc1ccc(-c2noc(CN(C)C(=O)c3ccoc3C)n2)cc1,0.5,/,2.4,3.7%,5.1%,-4.3%,/
COc1ccc2c([N+](=O)[O-])c(N3CCOCC3)[nH]c2c1,0.3,/,-1.0,/,2.4%,/,/
FC(F)(F)C1=Nc2cccc3cccc(c23)N1,-64.3*,/,-82.4*,/,-5.6%,6.31µM*,-5.4%
COc1cccc(C(=O)CSc2nc3ccccc3n2CC(=O)N2CCOCC2)c1,-4.5,3.6%,/,-1.3%,-2.8%,-0.9%,/
Cc1ccc(-n2c(=S)[nH]c3sc4c(c3c2=O)CCC4)cc1,2.8,7.1%,-54.6*,-0.7%,i,-0.2%,-0.1%
